Screening data from PubChem.
Hits are enriched below; roughly 1.8% of the tested compounds scored in any of these assays.
Mcl1 Bid PPI = Mcl-1/Bid binding inhibitors, primary screen, biochemical, TR-FRET, 1536-well. Induced myeloid leukemia cell differentiation protein Mcl-1 (Homo sapiens), Q07820. TR-FRET Mcl-1/Bid-Dy647 peptide binding. inhibition, % at 21.7 µM. 220,000 compounds, 0.97% hits;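 active means compounds that cut the binding signal by more than half at the single screening dose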;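 further: His-tagged Mcl-1 with europium anti-His antibody binding Bid BH3 peptide; 0% = Mcl-1 plus peptide wells and 100% = peptide-only wells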
Mcl-1 Bim block = inhibitors of Bim peptide binding to Mcl-1, primary screen, biochemical, bead-based flow cytometry, multiplex; Induced myeloid leukemia cell differentiation protein Mcl-1 (Homo sapiens), Q07820; Bim peptide-Mcl-1 binding; inhibition, % at 10 µM; 190,000 compounds, 0.1% hits; in the data active means inhibition above about 40%;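 further: 0% = no compound tracer wells and 100% = peptide blocker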
TLR4 MyD88 comp = inhibitors of TLR4-MyD88 association in cells, primary screen, cell-based, HeLa CL3-4, BLA complementation, FRET ratio; Toll-like receptor 4 (Homo sapiens) + Myeloid differentiation primary response protein …; AID 861, 2007; 200,000 compounds, 0.18% hits; HeLa CL3-4 TLR4/MyD88 BLA complementation; inhibition, % at 8.4 µM; in the data active means inhibition above about 25%;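 further: 0% = vehicle and 100% = reference inhibitor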
TLR9-MyD88 inh = inhibitors of TLR9-MyD88 association in cells, primary screen, cell-based, CHO, BLA complementation, fluorescence; Toll-like receptor 9 (Homo sapiens) + Myeloid differentiation primary response protein …; CCF4 FRET ratio; inhibition, % at 4.98 µM; 340,000 compounds, 0.21% hits; AID 504734, 2011;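 active means inhibition above the mean over all tested compounds plus 3 SD, cut at about 21% in these data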;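 further: 0% = DMSO only wells and 100% = clavulanate BLA inhibitor control wells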
Mcl1 Noxa PPI = Mcl-1/Noxa binding inhibitors, primary screen, biochemical, TR-FRET, 1536-well. Induced myeloid leukemia cell differentiation protein Mcl-1 (Homo sapiens), Q07820. TR-FRET Mcl-1/Noxa peptide binding, 2 h. inhibition, % at 21.7 µM. 220,000 compounds, 1.5% hits. AID 1022, 2008;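 active means compounds that cut the protein-peptide binding signal by more than 50% relative to plate controls in a single-dose test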;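 further: His-tagged Mcl-1 with rhodamine Noxa BH3 peptide and terbium anti-His antibody; 0% = Mcl-1 plus Noxa peptide wells and 100% = peptide-only wells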
NOD2-RIPK2 inh = NOD2-RIPK2 binding disruptors in cells, primary screen, fluorescence, CHO cells, BLA complementation; Receptor-interacting serine/threonine-protein kinase 2 (Homo sapiens), O43353; CCF4 ratio; inhibition, % at 4.98 µM; 360,000 compounds, 0.38% hits; AID 624267, 2012; in the data active means inhibition above about 21%;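 further: 0% = vehicle only and 100% = reference blocker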
* marks the source's active call; other numbers are inactive results; nt = no result given.

SMILES	Mcl1 Bid PPI	Mcl-1 Bim block	TLR4 MyD88 comp	TLR9-MyD88 inh	Mcl1 Noxa PPI	NOD2-RIPK2 inh
COc1cccc(N/C=C/c2onc(C)c2[N+](=O)[O-])c1	19	0	-14	-5	55*	-4
O=C(CSc1nc(=O)n(CCCN2CCOCC2)c2c1CCCC2)Nc1ccc(F)cc1	nt	nt	nt	-4	nt	-1
COCCN(Cc1ccccc1)C(=S)Nc1ccc(OC(F)F)cc1	-43	-3	4	4	-1	-7
O=C(O)c1ccc(Cl)c2c1C1C=CCC1C(c1ccccn1)N2 (stereo not drawn)	56*	5	-4	nt	89*	nt
COCCN(C(=O)c1ccc2c(c1)S(=O)(=O)N=C1CCCCCN12)c1c(N)n(CC(C)C)c(=O)[nH]c1=O	nt	nt	nt	17	nt	6
CC(NC(=O)C1CC1)C(c1cccs1)N1CCN(c2ccccc2)CC1 (stereo not drawn)	-16	-4	-14	-2	23	17
Cc1ccc(-c2nnn(CC(=O)N(CCCO)C(C(=O)NC3CCCC3)c3ccc(F)cc3)n2)o1 (stereo not drawn)	nt	nt	nt	-3	nt	-8
CCCCc1c(C)nc2c(OC)cccc2c1SCCC(=O)O	6	0	-15	-2	52*	-7
O=[N+]([O-])c1ccc(O)c(/C=N/NC(=S)Nc2ccc(Cl)cc2Cl)c1	-97	nt	nt	6	20	2
O=C(N/C=C/c1ccco1)OCc1ccccc1	-39	0	-2	7	4	5
CCN(CC(=O)Nc1ccccc1C(F)(F)F)C(=O)c1ccccc1OCc1ccc(F)cc1	nt	nt	nt	6	nt	-2
CCOC(=O)c1c(C)nc(C)c(C(=O)OCC)c1-c1ccccc1	-18	11	-10	-12	-1	6
CC(=O)Nc1ccc(NC(=S)NC(=O)/C=C/c2ccc(Cl)cc2)cc1	7	-1	7	7	-8	1
COc1ccc(-n2c(SCC(=O)N/N=C(\C)c3cccnc3)nc3ccccc3c2=O)cc1	0	nt	nt	nt	-26	-13
Cc1ccc(NC2=C(NC(=O)c3ccccc3)C(=O)c3ccccc3C2=O)cc1Cl	3	2	-13	-1	86*	-6
CC1(C)CC(=O)C(C(c2cccnc2)C2C(=O)CC(C)(C)CC2=O)C(=O)C1	69*	-30	4	-8	-5	3
Nc1cc([N+](=O)[O-])ccc1Nc1ccc(O)cc1	-234	nt	nt	-12	72*	-6
COc1ccc(CNC(=O)C2CCN(S(=O)(=O)c3cccc(C(F)(F)F)c3)CC2)cc1	nt	nt	nt	0	nt	-6
COc1ccc2[nH]c3c(c2c1)CCn1c-3nc2sc(C(=O)Nc3ccccc3)c(C)c2c1=O	75*	0	-9	nt	54*	nt
Cc1nnc(SCc2cc(=O)oc3ccc4ccccc4c23)n1Cc1ccccc1	71*	-2	8	6	17	5
O=C(Cn1cnc2cc([N+](=O)[O-])ccc2c1=O)Nc1cccc(S(=O)(=O)N2CCOCC2)c1	-6	-2	-4	6	53*	-9
COc1ccc(C2(NC(C)=O)CCN(C(=O)c3ccco3)CC2)cc1	-8	40*	0	6	2	0
C[C@H]1CN([C@@H](C)CO)S(=O)(=O)c2ccc(Br)cc2O[C@@H]1CN(C)C(=O)C1CCOCC1	nt	nt	nt	6	nt	-3
O=C(O)CCCN1C(=O)/C(=C\c2ccccc2OCc2ccccc2)SC1=S	nt	nt	nt	-5	nt	0
COc1ccc(C2/C(=C(\O)c3ccc4c(c3)CC(C)O4)C(=O)C(=O)N2Cc2cccnc2)c(OC)c1 (stereo not drawn)	nt	nt	nt	-17	nt	-1
SMILES	Mcl1 Bid PPI	Mcl-1 Bim block	TLR4 MyD88 comp	TLR9-MyD88 inh	Mcl1 Noxa PPI	NOD2-RIPK2 inh
O=C(COC(=O)CSc1ccc([N+](=O)[O-])cc1)NCc1cccs1	nt	nt	nt	-8	nt	-7
Cc1cnc(NCCc2ccccc2)s1	nt	nt	nt	-3	nt	-9
CN(Cc1ccccc1)Cc1nc2c([nH]1)c(=O)[nH]c(=O)n2C	97*	-4	-3	4	nt	-3
COc1ccc(N2CCN(CC(=O)Nc3sccc3C#N)CC2)cc1	-50	-2	10	6	24	-4
COCCN1C(=O)C(=O)/C(=C(/O)c2ccc(S(=O)(=O)N3CCOCC3)cc2)C1c1cccc(Cl)c1 (stereo not drawn)	66*	nt	nt	4	40	-5
COc1ccc(NS(=O)(=O)c2cc(NC(=O)[C@H](C)NC(N)=O)ccc2N2CCCC2)cc1	nt	nt	nt	15	nt	7
O=C(c1ccc(F)cc1)N(NC(=O)C(O)(c1ccccc1)c1ccccc1)c1ccccc1	-10	-1	-3	-6	10	-14
O=C(/C=C/c1ccco1)NC(=S)Nc1cc(-c2nc3ccccc3s2)ccc1Cl	63*	-4	-22	2	64*	-2
O=C(N=Nc1c(O)[nH]c2ccc(F)cc12)c1ccc(NS(=O)(=O)c2cccs2)cc1	nt	nt	nt	-8	nt	2
O=C(O)CC12CSc3[nH]c(=O)sc3C1c1ccccc1OC2=O (stereo not drawn)	66*	0	-2	nt	-4	nt
O=c1c(O)c(-c2ccccc2)oc2cc(O)cc(O)c12	nt	nt	nt	0	nt	4
C[C@@H](C(=O)NCCc1c[nH]c2ccccc12)[C@@H]1C[C@@]1(C)[C@@H](NC(=O)OCc1ccccc1)c1ccccc1	-17	86*	1	-9	-5	-1
COc1ccc(N2CCC(CNC(=O)Nc3ccc(OC)cc3OC)C2)cc1 (stereo not drawn)	-86	-2	-18	0	90*	-2
O=C(/C=C/c1ccc(Br)o1)Nc1nnc(C2CC2)s1	18	nt	nt	nt	62*	nt
COc1cc(C(=O)OCn2nnc3ccccc3c2=O)cc(OC)c1OC	62*	0	-4	-1	15	-5
O=[N+]([O-])c1cccc(C=NNc2ccccc2)c1	nt	nt	nt	-11	nt	-8
O=c1[nH]c(O)c(/C=C2\C=Nc3ccccc32)[nH]1	-30	nt	nt	-4	-3	-3
O=C1NC(NS(=O)(=O)c2ccc(Cl)cc2)(C(F)(F)F)C(=O)N1Cc1cccnc1 (stereo not drawn)	13	0	-11	-5	36	15
Cc1cccc(NC(=O)c2cc3cc([N+](=O)[O-])ccc3s2)n1	34	5	1	14	60*	-5
O=C(O)/C=C\C(=O)N1CCc2ccccc21	94*	-3	-17	2	18	-12
CC(C)c1ccc(NC(=O)c2ccccc2NC(=O)C2CCCCC2C(=O)O)cc1 (stereo not drawn)	nt	nt	nt	10	nt	1
O=C(O)c1cccc(-n2cccc2/C=C2/NC(=O)N(c3ccc(Cl)cc3)C2=O)c1	98*	6	-3	-4	113*	-6
C=CCn1c(C)nnc1SCC(=O)Nc1ccccc1C(=O)NC1CC1	nt	nt	nt	1	nt	8
CC(C)(C)C(=O)CSc1ccc(S(=O)(=O)N2CCN(Cc3ccccc3)CC2)cn1	nt	nt	nt	-8	nt	-2
COc1ccccc1/C=C/C=c1\sc2nc(=O)c(Cc3ccccc3)nn2c1=O	-35	nt	nt	0	51*	-2
